The list is not random: actives were taken first. Their share in the collection is about 4.6%.
DAX1 inh-1: blocks DAX1 repression of SF-1 activated StAR promoter | HEK293T StAR-luciferase reporter, SF-1/DAX-1 repression relief | inhibition, % at 6.8 µM | hit rate 1.1% among 370,000 | AID 652010;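 active = inhibition above the mean over all tested compounds plus 3 SD, cut at about 3.6% in these data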;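 also: higher inhibition means more luminescence from relief of DAX-1 repression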
hgDAF12 agonist: hgDAF-12 agonism, primary luciferase screen; HEK293 GAL4-hgDAF12 UAS-luciferase reporter, agonist luminescence; normalized to butyrate control; activation, % at 6.8 µM; hit rate 1.8% among 370,000; AID 687014;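 active = activation above a cutoff set at the mean of all screened compounds plus 3 SD, cut at about 10% in these data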
DAX1 inh-2: NR0B1 (DAX1) inhibition | P51843 | HEK293 Gal4-DAX1 luciferase reporter, luminescence | hit rate 0.99% among 340,000 | inhibition, % at 6.75 µM;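 active = inhibition above the mean over all tested compounds plus 3 SD, cut at about 4.2% in these data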;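 also: inhibition shows as a rise in luminescence from relieved DAX1 repression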
Target sequence (P51843 207-470 limits assumed): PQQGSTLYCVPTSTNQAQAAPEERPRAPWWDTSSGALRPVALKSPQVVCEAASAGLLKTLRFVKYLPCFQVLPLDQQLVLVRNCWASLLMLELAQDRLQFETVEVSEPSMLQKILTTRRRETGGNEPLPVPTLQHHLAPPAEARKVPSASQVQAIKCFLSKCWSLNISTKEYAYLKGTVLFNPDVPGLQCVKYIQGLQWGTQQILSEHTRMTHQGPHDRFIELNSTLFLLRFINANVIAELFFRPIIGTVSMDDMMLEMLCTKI
hcDAF-12 act: activates DAF-12 receptor from parasite H. contortus; HEK293 hcDAF-12 lit1-tk-luc reporter, luminescence; 0% DMSO, 100% Δ7-dafachronic acid; activation, % at 6.8 µM; hit rate 1.4% among 370,000; AID 652067;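 active = activation above the mean of all tested compounds plus 3 SD, cut at about 5.5% in these data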
ssDAF12 agonist: S. stercoralis DAF-12 activation, primary screen; hit rate 1% among 370,000; activation, % at 6.8 µM; HEK293 ssDAF-12/GRIP1 lit1-tk-luc reporter, luminescence; % of 3 µM dafachronic acid response;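 active = activation above the mean over all tested compounds plus 3 SD, cut at about 0.9% in these data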
Wee1 stabilizer: blocks degradation of human Wee1 kinase. reporter increase, % at 5 µM. HeLa Luc-Wee1K328M stability, luciferase luminescence; 100% = proteasome inhibitor MG132 effect. hit rate 1.2% among 220,000;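 active = activation above the mean of all tested compounds plus 3 SD, set per screening run, cut at about 8.8% in these data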;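 also: cells exposed to compound for 20 h before luminescence read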
Hits are given with their value; n = inactive; x = not tested or not shown.

SMILES | DAX1 inh-1 | hgDAF12 agonist | DAX1 inh-2 | hcDAF-12 act | ssDAF12 agonist | Wee1 stabilizer
O=C(NC1CCCCC1)C(c1ccc(F)cc1)N(Cc1ccco1)C(=O)CN1C(=O)c2ccccc2S1(=O)=O (configuration not stated) | n | n | n | n | n | 9.9
CC(=O)Nc1cccc(Nc2cc(C)nn2C)c1 | n | n | x | n | n | x
CC(=O)c1ccc(NC(=O)CSc2nnc(C3CC3)n2C2CC2)cc1 | n | n | n | n | n | x
Cc1nc(N)sc1-c1csc(N(C)c2ccc(O)cc2)n1 | n | n | n | n | n | n
CC(=O)Nc1sc(C)c(C)c1C(=O)OCC(=O)NCc1ccccc1 | n | n | n | n | n | x
COc1ccc2nc(-c3ccccc3)[nH]c2c1 | n | 13 | n | n | n | n
Cc1cc(C)c2nc3sc(C(=O)N4CCOCC4)c(N)c3cc2c1 | 4.1 | n | n | 5.7 | n | n
Cc1c(Cl)cccc1NC(=O)c1cc(-c2ccccc2O)n[nH]1 | n | n | n | n | n | n
CCCCN1C(=O)/C(=C2\SC(N3CCOCC3)=NC2=O)c2ccccc21 | n | n | n | 5.9 | n | x
COc1ccc(-c2nc3c4ccccc4ccn3c2Cc2ccc(C)cc2)cc1OC | n | n | x | 6.3 | n | x
C(=N/n1c2ccccc2c2ccccc21)/c1ccco1 | n | n | n | n | n | n
CCN(CC)C(=O)C1CCCN(C(=O)c2ccc3nc(-c4cccc(OC)c4)oc3c2)C1 (configuration not stated) | n | n | n | n | n | x
O=C(COc1cc(F)ccc1[N+](=O)[O-])Nc1ccc2c(c1)OCO2 | n | n | n | n | n | x
CCOC(=O)CC[C@@]1(C(=O)OCC)C[C@@H](CC(=O)N2CCN(C(=O)c3ccco3)CC2)C(=O)N2CCCC=C21 | n | n | x | n | n | x
Cc1cc(C(C)(C)C)ccc1Oc1cccc2c1S(=O)(=O)N(C1CCCC1)CC(COCc1ccccc1)O2 (configuration not stated) | 3.6 | n | n | n | n | x
COC(=O)CCC(=O)N1CCC(Oc2cccc(C(=O)NCc3ccccn3)c2)CC1 | n | n | n | n | n | x
Nc1ccc(Cl)c[n+]1Cc1cccc2cccnc12 | n | n | n | 5.8 | n | n
COc1ccc2c(n1)Sc1nc3ccccc3nc1N2 | n | n | 5.5 | n | n | n
COc1ccc(S(=O)(=O)N(C)[C@H]2C[C@H]3c4cc(Oc5ccccc5C)ccc4CCN3C(=O)[C@H]2[C@H](C)O)cc1 | n | n | n | n | n | x
O=C(COc1ccc(F)cc1)N1CCC(c2ccccc2)C1 (configuration not stated) | n | n | n | n | n | n
O=c1c2ccccc2nnn1CSc1nc2ccccc2[nH]1 | n | 11.4 | n | n | n | n
CCc1nnc(NC(=O)CCN2C(=O)C3CCCCC3C2=O)s1 (configuration not stated) | n | n | n | n | n | x
COc1ccc(/C=C(/C#N)C(=O)NC2CCCCC2)cc1Br | n | n | n | n | n | n
COc1ccc(NC(=O)C2Cc3c(-c4ccc5c(c4)OCO5)ccnc3O2)cc1OC (configuration not stated) | n | n | x | n | n | x
O=C(Nc1ccc(F)c(S(=O)(=O)N2CCOCC2)c1)C1CCCCC1 | n | n | n | n | n | x
SMILES | DAX1 inh-1 | hgDAF12 agonist | DAX1 inh-2 | hcDAF-12 act | ssDAF12 agonist | Wee1 stabilizer
CCOC(=O)C1=C[C@@H](c2ccccc2)N(S(=O)(=O)c2ccc(C)cc2)[C@H]1c1ccc(F)cc1 | n | n | x | n | n | x
Cc1ccc(Cl)cc1NC(=O)CCC(=O)O | n | n | 5.0 | n | n | n
O=C1NC2(CCCCC2)C(=O)N1c1ccc(Cl)cc1 | n | n | n | n | n | x
Cc1ccccc1-c1cccc([C@@H]2C[C@H]3[C@H](CON3C)CN2Cc2cc(Cl)cc(Cl)c2)c1 | n | n | n | n | n | x
O=C(Nc1cccnc1Cl)c1cc(-c2ccco2)on1 | n | 13.0 | n | n | n | n
COC(=O)CSc1nc2cc(C)cc(C)c2cc1C#N | n | n | n | n | n | n
COc1cccc(CNC(=O)[C@H]2CCCN2C(=O)[C@H]2CCCN2)c1 | n | n | x | n | n | x
Cc1ccc(-n2nc(C)c(NC(=O)CCl)c2C)cc1 | n | n | n | n | n | n
CC1(C)CN(C2CCCCC2)C(=O)[C@H]1CC(=O)Nc1ccc(Br)cc1 | n | n | n | n | n | x
Cn1c(NC(=O)/C=C\c2ccccc2)cc(=O)n(C)c1=O | n | n | 4.6 | n | 1.1 | n
O=C(c1cc(=O)[nH]c2ccccc12)N1CCc2ccccc2C1 | n | n | n | n | n | n
COCCCNC(=O)CN(c1cc(C(F)(F)F)ccc1Cl)S(C)(=O)=O | n | n | n | n | n | 10.5
Cc1ccccc1CN1CCCCC(NC(=O)c2ccc(N(C)C)cc2)C1=O (configuration not stated) | n | n | x | n | n | x
O=C(O)CCCCCNC(=O)CCn1nnc2ccccc2c1=O | n | n | 5.9 | n | n | n
Cc1sc(NC(=O)c2ccco2)c(C(=O)c2ccc(Cl)cc2)c1C | n | n | n | n | n | n
CSc1nnc(SCC(=O)NC(=O)c2ccccc2)s1 | 4.1 | n | n | n | n | x
CN1CCN(C(=S)c2cn(Cc3ccc(F)cc3)c3ccccc23)CC1 | n | n | n | n | n | 9.2
Cc1cc(N/C=C/C(=O)c2ccc(Br)cc2)no1 | n | n | n | n | n | n
Cc1ccc(Oc2ccc(Cl)cc2N)cc1 | n | n | n | n | n | n
CNc1ccc(-c2cccc(CO)c2)cn1 | n | 10.7 | x | n | n | x
O=C(NN=C1CCCC1)c1ccccc1O | n | 11 | n | n | n | x
Cc1ccc(Nc2c(F)cccc2Cl)c(CC(=O)O)c1 | n | n | x | n | n | x
CC(=O)N1CCN(c2nnc(-c3ccc(C)cc3)c3ccccc23)CC1 | n | n | n | n | 1.1 | x
CON(C)C(=O)CC(CNC(=O)OC(C)(C)C)c1ccc(Cl)cc1 (configuration not stated) | n | n | n | n | n | x
COc1ccc(C=C2Cc3ccccc3C2=O)cc1 | n | 11 | x | n | n | x
Cc1ccc(SCC(=O)N(C)CC(=O)Nc2cccc(F)c2)c(C)c1 | n | n | n | n | n | x
O=C(CSc1ccc(F)cc1)Nc1cccc(S(=O)(=O)N2CCOCC2)c1 | n | n | n | n | n | x
O=c1c2cc3cc4c(cc3nc2ncn1Cc1cccnc1)OCO4 | n | n | x | n | n | x
O=C(Nc1ccccc1)Nc1ccc(Br)c(Cl)c1 | n | 12 | n | 6.5 | n | n

Source: PubChem BioAssay
